Source: PubChem BioAssay (National Center for Advancing Translational Sciences (NCATS))
HP1b chromo inh: HTS for Inhibitors of HP1-beta Chromodomain Interactions with Methylated Histone Tails. Chromobox protein homolog 1 (Homo sapiens), P83916. AlphaScreen HP1-beta / biotin-H3K9me3 peptide binding. Potency, µM (doses to about 114 µM), inactives show top-dose activity change, negative = inhibition, actives largely listed as inhibitors. 390,000 tested, 0.56% active. AID 540317, 2011; also: nearly all actives have a fitted effect of over 70% in size
Target sequence (P83916 whole entry, looked up): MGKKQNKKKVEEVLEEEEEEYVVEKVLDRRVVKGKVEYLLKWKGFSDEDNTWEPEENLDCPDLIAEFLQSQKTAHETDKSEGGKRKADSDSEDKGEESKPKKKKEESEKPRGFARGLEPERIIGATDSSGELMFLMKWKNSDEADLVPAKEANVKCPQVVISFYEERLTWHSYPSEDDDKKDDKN
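AlphaScreen: HP1-beta (50 nM) preformed 30 min with biotin-H3(1-18)K9me3 peptide (50 nM) in PBS pH 7.4, 0.01% Tween-20. Compound added for 30 min at RT, then streptavidin donor/nickel chelate acceptor beads (10 ug/mL) for 30 min.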
G9a block: qHTS Assay for Inhibitors of Histone Lysine Methyltransferase G9a; Histone-lysine N-methyltransferase EHMT2 (Homo sapiens), Q96KQ7; AID 504332, 2011; Potency, µM (highest dose often 102 µM), for the others: at the highest dose activity, negative = inhibition, actives largely listed as inhibitors; G9a H3K9 monomethylation, AlphaScreen, 2 h; 350,000 tested, 8.8% active; also: % is scaled to controls: 0 for no effect and ±100 for the full control effect; nearly all actives have a fitted effect of over 75% in size
Target sequence (Q96KQ7 913-1193 limits assumed): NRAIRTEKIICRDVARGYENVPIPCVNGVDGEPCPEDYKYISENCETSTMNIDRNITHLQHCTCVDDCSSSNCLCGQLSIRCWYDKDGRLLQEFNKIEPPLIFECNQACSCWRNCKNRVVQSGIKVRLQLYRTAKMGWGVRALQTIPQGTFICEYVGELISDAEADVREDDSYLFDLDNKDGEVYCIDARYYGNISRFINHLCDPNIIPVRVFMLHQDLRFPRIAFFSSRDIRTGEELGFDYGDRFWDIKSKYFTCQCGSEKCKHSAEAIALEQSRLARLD
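G9a (20 nM) was preincubated 15 min with compound, then reacted 2 h at room temperature with 500 nM biotin-H3K9 peptide and 20 µM SAM. Monomethyl-H3K9 detected by AlphaScreen using anti-H3K9me1 antibody.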
JMJD2A Tudor: qHTS Assay for Inhibitors of JMJD2A-Tudor Domain | Lysine-specific demethylase 4A (Homo sapiens), O75164 | AlphaScreen JMJD2A-Tudor / H3K4me3 peptide binding | Potency, µM (titrated, usually from 114 µM), without a hit: at the highest dose activity change, negative = inhibition, usual class: inhibitors | 390,000 tested, 4.4% active | AID 504339, 2011; also: % is scaled to controls: 0 for no effect and ±100 for the full control effect; nearly all actives have a fitted effect of over 50% in size
BAZ2B inh: qHTS Assay for Inhibitors of BAZ2B; AlphaScreen BAZ2B-H3K14Ac peptide displacement; AID 504333, 2011; 360,000 tested, 4.4% active; Potency, µM (doses to about 114 µM), for the others: top-dose activity change, negative = inhibition, usual class: inhibitors; also: % is scaled to controls: 0 for no effect and ±100 for the full control effect; nearly all actives have a fitted effect of over 60% in size
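Compounds, titrated to a top concentration of 110 uM, were incubated 30 min at room temperature with preformed BAZ2B/acetyl-K14 H3 peptide complex (50 nM each). Proximity signal was measured by AlphaScreen after 20 min with beads.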
PLK1 PBD block: qHTS for Inhibitors of PLK1-PDB (polo-like kinase 1 - polo-box domain): Primary Screen; Serine/threonine-protein kinase PLK1 (Homo sapiens), P53350; Plk1 PBD binding of FITC phosphopeptide, fluorescence polarization; Potency, µM, for inactives: max response, negative = inhibition, usual class: inhibitors; 360,000 tested, 2.8% active; AID 720504, 2013; also: series mostly up to about 57 µM; % is scaled to controls: 0 for no effect and ±100 for the full control effect; nearly all actives have a fitted effect of over 65% in size
Sfp PPTase inh: qHTS Assay for Inhibitors of Bacillus subtilis Sfp phosphopantetheinyl transferase (PPTase). Biochemical Sfp PPTase activity, qHTS. Potency, µM, for the others: largest response in the series, negative = inhibition, most hits filed as inhibitors. 310,000 tested, 3.5% active. AID 1490, 2009;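 also: the enzyme is Sfp with the accession as filed and its product quenches rhodamine fluorescence; 0% = enzyme reaction without inhibitor and -100% = no enzyme wells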
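After 15 min at room temperature with compound, 15 nM Sfp received 5 uM rhodamine-CoA plus 12.5 uM BHQ-2-ybbR (50 mM Hepes pH 7.6, 10 mM MgCl2). Rate came from the fluorescence difference over 30 min, ex 525/em 598 nm.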
* marks the source's active call; other numbers are inactive results; ? = inconclusive; . = no result shown; [ ] = remark or other dose. The list is not random: actives were taken first. Their share in the collection is about 12%. Calls follow the shape of the dose curve; as a rule, active = well fitted curve in the direction sought with a large enough effect; inconclusive = small, poorly fitted or top-dose-only effect, or another doubt; inactive = no such curve, though single readings can be large; an effect the other way counts as inactive or inconclusive. Potency is read from the fitted curve at half-maximal effect.

SMILES | HP1b chromo inh | G9a block | JMJD2A Tudor | BAZ2B inh | PLK1 PBD block | Sfp PPTase inh
CCCCCC(=O)Nc1nc(C)c(-c2csc(Nc3ccccc3OCC)n2)s1 | -12% | ? | ? | -30% | -25% | ?
CCSc1nnc(NC(=O)c2ccc3ccccc3n2)s1 | 4% | -7%[2.33 µM] | -17% | 11% | -12% | ?
COc1ccccc1-c1nc2c(c(SCC(=O)Nc3ccccc3F)n1)Cc1c(CO)cnc(C)c1O2 | 36% | -43%[59 µM] | -14% | -17% | . | .
COc1ccc(/C=N/Nc2cc(C)nc3c(C)cccc23)cc1 | 15% | -9% | ? | ? | -1% | ?
COc1cccc(/C=C2\SC(=S)N(NC(=O)c3ccncc3)C2=O)c1 | 8% | -36% | -25% | -17% | -9% | 21%
Cc1cccc(NC(=O)c2cccc(S(=O)(=O)Nc3c(C)n(C)n(-c4ccccc4)c3=O)c2)c1 | -3% | . | -7% | . | 2% | .
O=C1CCCC=C1[C@H](O)CCCCBr | . | . | . | . | . | 1%
CCCN1CCN(c2ncnc3sc(C(=O)Nc4ccc(C(C)C)cc4)c(C)c23)CC1 | 1% | ? | ? | -39% | . | .
Cc1ccc(S(=O)(=O)c2nc(-c3ccccc3F)oc2N2CC(C)OC(C)C2)cc1 (centres undefined) | 11% | 40µM* | -31% | ? | -6% | ?
O=C(Nc1ccc(CN2CCOCC2)cc1)c1ccc2ccccc2c1 | 12% | . | -16% | -14% | 1% | 2%
Cc1ccc(C(=O)Nc2ccc(C(=O)N/N=C/c3ccccn3)cc2)cc1 | 59% | -46% | -14% | 20% | 2% | 5%
O=C(CNC(=O)c1ccco1)OCC(=O)c1ccc2c(c1)CCCC2 | 1% | 50µM* | -25% | -3%[57.1 µM] | -19% | 7%
CCOC(=O)c1c(-c2cccs2)csc1NC(=O)CC(C)C | 153% | 19%[12.7 µM] | 77% | 36% | -6% | -12%
O=C(CSc1nnc(CNC(=O)c2ccco2)o1)c1ccccc1 | 38% | -49% | -6% | -1% | -2% | 71µM*
O=S(=O)(O)c1ccc(NN=Cc2ccccc2O)cc1 | 1%[57 µM] | . | 100µM* | . | -9% | .
c1ccc2[nH]c(-c3cnco3)cc2c1 | -4% | 16%[0.501 µM] | -28% | -6% | -4% | 15%
CS(=O)(=O)Nc1cccc(-c2cncnc2Nc2ccc(F)cc2)c1 | . | -3%[0.501 µM] | . | . | . | -29%
Cc1cccc(CNc2ncncc2-c2ccccc2C)c1 | . | -9%[0.501 µM] | . | . | . | 3%
CCC(=O)N1c2ccccc2NC2=C(C(=O)CCC2)C1c1ccc(N(C)C)cc1 (centres undefined) | 40% | 50µM* | -19% | -5% | -4% | 9%
Cc1ccc(-n2c(C)cc(C3N=C(N)Nc4nc5ccccc5n43)c2C)c(C)c1 (centres undefined) | ? | 5%[12.7 µM] | 40µM* | 40µM* | 2% | ?
CCOc1ccccc1NC(=O)c1cnc2n(c1=O)CCS2 | 29% | 79µM* | 1% | -2% | -10% | 2%
COCCCN1C(=O)C(=O)/C(=C(/O)c2ccc(OC)cc2)C1c1cccc(OC)c1 (centres undefined) | 22% | ? | -8% | -35% | 1% | 11%
COc1ccc(C)cc1NC(=O)CSc1nnc(-c2ccco2)n1Cc1ccco1 | -19% | 56µM* | ? | -36% | -12% | -19%
Cc1ccc(NC(=O)Cn2c(=O)c(C(F)(F)F)nc3ccccc32)c(C)c1 | 5% | 7%[59 µM] | -8% | -11% | . | .
CC1CC(C)CN(C(=O)COC(=O)CN2C(=O)c3ccccc3C2=O)C1 (centres undefined) | -4% | . | -16% | . | -12% | .
